This note sets out measurements from paper PMC7862700, “An all-to-all approach to the identification of sequence-specific readers for epigenetic DNA modifications on cytosine”.

Common to all, as to assay: DAPPL (digital affinity profiling via proximity ligation, sequencing); 10 mM Tris-HCl pH 7.5, 50 mM NaCl, 1 mM DTT, 4% glycerol, room temperature, 30 min; GST-TFs on glutathione beads, 16-mer random dsDNA library, 0.1% formaldehyde crosslink after washing; high values mean tight binding
What all share (details): protein: recombinant; tags: N-terminal GST; dsDNA, one strand shown

One assay deals with T1, FLI1 (Homo sapiens, UniProt Q01543 1-452).
T1 sequence: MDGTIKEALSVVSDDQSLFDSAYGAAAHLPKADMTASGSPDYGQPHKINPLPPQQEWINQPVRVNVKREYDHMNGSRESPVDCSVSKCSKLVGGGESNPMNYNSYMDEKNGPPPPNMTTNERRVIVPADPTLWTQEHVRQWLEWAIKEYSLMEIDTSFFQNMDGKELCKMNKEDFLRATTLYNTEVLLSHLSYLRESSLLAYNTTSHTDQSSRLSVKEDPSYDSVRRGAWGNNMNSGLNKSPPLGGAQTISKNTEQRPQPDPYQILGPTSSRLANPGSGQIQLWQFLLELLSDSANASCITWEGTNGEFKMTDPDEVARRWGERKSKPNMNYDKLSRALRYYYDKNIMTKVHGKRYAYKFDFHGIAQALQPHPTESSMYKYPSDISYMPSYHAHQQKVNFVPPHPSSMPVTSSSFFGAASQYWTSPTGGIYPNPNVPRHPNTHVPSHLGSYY
Summed up: (§1)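 A tag-only sample was pooled with DNA-barcoded human transcription factors that had been expressed in yeast as GST fusions and captured on glutathione beads. The pools were incubated for 30 min at room temperature with 200 nmole of a random double-stranded 16-mer DNA library in Tris/NaCl/DTT/glycerol buffer, then washed, crosslinked with 0.1% formaldehyde, proximity-ligated (BsaI/T4 ligase, 1 h, 37 °C), PCR-amplified and sequenced on an Illumina NextSeq500. Binding signal is each hexamer's read frequency for a factor divided by its frequency for the tag-only sample.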

The next assay has as its target T2, ELK1 (Homo sapiens, UniProt P19419 1-428).
T2 sequence: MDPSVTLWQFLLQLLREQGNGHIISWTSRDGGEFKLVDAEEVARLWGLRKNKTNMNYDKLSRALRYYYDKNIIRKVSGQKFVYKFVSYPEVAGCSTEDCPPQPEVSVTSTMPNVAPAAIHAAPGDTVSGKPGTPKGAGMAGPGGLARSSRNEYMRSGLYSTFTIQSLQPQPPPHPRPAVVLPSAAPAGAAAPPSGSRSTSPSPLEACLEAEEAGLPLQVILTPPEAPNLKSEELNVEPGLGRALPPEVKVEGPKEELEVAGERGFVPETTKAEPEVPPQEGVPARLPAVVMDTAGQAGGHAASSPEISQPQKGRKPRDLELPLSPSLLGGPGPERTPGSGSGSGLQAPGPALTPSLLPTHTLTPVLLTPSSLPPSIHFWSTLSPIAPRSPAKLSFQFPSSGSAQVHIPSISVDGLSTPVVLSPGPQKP
Summed up: as §1

Another assay concerns the target T3, GABPA (Homo sapiens, UniProt Q06546 1-454).
T3 sequence: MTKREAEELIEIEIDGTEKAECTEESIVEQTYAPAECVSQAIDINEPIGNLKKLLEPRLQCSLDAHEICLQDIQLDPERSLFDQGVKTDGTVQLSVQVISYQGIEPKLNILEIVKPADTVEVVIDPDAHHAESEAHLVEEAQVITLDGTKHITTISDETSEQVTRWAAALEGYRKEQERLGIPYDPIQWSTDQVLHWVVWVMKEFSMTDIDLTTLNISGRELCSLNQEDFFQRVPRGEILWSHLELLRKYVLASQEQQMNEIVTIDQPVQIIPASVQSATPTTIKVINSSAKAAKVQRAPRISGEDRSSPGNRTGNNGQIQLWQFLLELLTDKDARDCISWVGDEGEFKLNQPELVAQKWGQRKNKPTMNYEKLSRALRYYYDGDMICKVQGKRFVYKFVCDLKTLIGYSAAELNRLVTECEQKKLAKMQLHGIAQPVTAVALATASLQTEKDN
The procedure, abridged:
as §1

For the next assay, the target named is T4, ERG (Homo sapiens, UniProt P11308 1-479).
T4 sequence: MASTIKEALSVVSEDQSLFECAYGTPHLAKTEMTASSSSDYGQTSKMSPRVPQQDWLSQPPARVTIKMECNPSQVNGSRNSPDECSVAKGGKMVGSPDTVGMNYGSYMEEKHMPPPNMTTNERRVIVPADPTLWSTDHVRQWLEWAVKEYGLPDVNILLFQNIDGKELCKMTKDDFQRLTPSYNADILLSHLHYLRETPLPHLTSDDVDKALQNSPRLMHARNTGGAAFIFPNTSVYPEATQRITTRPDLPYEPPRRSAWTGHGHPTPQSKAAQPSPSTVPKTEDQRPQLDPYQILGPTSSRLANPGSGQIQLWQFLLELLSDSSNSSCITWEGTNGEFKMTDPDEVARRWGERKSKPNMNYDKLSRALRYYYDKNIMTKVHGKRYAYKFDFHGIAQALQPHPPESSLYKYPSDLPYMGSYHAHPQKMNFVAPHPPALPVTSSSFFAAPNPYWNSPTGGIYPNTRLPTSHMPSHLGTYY
Summed up:
as §1

The target of the next assay is ELF1 (Homo sapiens, UniProt P32519 1-619). The procedure, abridged: as §1
The target in another assay is T5, EHF (Homo sapiens, UniProt Q9NZC4 1-300).
T5 sequence: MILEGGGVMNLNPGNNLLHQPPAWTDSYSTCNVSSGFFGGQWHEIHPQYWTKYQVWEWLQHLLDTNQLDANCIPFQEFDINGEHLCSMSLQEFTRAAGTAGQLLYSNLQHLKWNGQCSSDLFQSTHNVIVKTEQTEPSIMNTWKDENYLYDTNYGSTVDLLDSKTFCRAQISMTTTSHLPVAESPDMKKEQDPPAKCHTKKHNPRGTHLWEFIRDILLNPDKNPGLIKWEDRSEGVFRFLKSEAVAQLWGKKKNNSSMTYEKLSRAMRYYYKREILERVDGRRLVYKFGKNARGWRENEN
The procedure, abridged:
as §1

Another assay addresses SPI1 (Homo sapiens, UniProt P17947 1-270). Summed up: as §1
The target of a further assay is SPIB (Homo sapiens, UniProt Q01892 1-262). Summed up: as §1
A further assay concerns the target T6, FEV (Homo sapiens, UniProt Q99581 1-238).
T6 sequence: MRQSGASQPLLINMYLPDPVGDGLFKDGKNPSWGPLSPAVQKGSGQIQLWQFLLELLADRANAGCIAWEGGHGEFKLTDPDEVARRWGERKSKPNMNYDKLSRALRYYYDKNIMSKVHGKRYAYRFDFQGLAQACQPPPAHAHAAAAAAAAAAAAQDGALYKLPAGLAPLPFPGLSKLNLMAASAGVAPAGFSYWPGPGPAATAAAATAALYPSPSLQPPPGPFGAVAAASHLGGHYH
Summed up: as §1

Another assay has as its target ETV5 (Homo sapiens, UniProt P41161 1-510). The procedure, abridged: as §1
The target of another assay is ELF4 (Homo sapiens, UniProt Q99607 1-663). Summed up: as §1
The target in another assay is ETV1 (Homo sapiens, UniProt P50549 1-477). The procedure, abridged:
as §1

The next assay addresses T7, ERF (Homo sapiens, UniProt P50548 1-548).
T7 sequence: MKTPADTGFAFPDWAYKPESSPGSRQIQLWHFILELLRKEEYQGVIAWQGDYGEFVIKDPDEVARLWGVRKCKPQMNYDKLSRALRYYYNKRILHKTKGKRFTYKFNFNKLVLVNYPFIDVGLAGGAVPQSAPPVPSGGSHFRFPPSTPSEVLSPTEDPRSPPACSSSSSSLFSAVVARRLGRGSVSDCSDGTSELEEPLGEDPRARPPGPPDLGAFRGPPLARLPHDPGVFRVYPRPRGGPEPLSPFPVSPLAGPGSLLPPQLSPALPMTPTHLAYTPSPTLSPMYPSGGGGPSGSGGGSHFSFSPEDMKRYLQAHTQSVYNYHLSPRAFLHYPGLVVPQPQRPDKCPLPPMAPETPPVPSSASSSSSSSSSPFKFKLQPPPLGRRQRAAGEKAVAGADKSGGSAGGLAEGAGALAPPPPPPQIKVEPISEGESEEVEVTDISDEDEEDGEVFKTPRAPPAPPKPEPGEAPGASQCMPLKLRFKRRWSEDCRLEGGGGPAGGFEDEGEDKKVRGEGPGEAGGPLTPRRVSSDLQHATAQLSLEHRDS
The procedure, abridged:
as §1

Another assay addresses T8, ETV3L (Homo sapiens, UniProt Q6ZN32 1-361).
T8 sequence: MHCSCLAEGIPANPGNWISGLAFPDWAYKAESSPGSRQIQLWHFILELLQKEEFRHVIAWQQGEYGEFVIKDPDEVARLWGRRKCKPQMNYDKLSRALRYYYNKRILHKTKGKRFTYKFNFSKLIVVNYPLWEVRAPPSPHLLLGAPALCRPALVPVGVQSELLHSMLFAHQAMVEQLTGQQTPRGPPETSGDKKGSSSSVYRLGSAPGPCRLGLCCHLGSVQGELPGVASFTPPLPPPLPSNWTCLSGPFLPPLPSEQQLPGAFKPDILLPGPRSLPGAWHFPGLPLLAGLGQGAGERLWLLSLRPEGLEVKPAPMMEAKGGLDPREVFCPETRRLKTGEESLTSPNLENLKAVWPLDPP
The procedure, abridged:
as §1

The next assay has as its target T9, ETS2 (Homo sapiens, UniProt P15036 1-469).
T9 sequence: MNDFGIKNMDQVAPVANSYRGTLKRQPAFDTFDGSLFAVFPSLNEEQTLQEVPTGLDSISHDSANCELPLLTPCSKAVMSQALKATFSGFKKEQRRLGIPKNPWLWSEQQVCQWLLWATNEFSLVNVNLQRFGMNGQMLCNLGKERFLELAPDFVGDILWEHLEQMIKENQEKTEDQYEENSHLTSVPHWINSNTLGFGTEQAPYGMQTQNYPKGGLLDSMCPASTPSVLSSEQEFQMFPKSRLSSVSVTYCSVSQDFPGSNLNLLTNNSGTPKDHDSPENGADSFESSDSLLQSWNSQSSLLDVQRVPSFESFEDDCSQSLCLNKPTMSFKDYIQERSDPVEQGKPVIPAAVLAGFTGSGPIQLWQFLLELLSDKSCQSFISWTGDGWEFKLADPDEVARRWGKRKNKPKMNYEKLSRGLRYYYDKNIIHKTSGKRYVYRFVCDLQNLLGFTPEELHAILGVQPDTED
The procedure, abridged:
as §1

A further assay deals with T10, SPDEF (Homo sapiens, UniProt O95238 1-335).
T10 sequence: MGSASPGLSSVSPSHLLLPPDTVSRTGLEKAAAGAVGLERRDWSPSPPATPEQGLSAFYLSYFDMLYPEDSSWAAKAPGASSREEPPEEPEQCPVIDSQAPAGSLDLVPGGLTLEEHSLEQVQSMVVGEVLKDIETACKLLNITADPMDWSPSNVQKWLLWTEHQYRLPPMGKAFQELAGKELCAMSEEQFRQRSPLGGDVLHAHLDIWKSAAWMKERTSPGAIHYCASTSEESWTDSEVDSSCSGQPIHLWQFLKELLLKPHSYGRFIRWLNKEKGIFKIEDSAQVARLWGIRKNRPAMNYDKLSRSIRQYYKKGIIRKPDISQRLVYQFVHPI
Summed up: as §1

In a further assay the target is T11, ELF5 (Homo sapiens, UniProt Q9UKW6-2 1-255).
T11 sequence: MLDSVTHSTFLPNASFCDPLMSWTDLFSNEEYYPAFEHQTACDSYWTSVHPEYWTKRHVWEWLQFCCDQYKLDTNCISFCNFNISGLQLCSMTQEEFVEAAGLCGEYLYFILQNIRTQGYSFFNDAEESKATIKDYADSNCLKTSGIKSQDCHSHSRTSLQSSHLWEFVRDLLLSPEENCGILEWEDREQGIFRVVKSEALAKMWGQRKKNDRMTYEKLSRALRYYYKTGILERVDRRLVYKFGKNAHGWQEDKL
The procedure, abridged:
as §1

The next assay concerns the target T12, ETV3 (Homo sapiens, UniProt P41162-2 1-143).
T12 sequence: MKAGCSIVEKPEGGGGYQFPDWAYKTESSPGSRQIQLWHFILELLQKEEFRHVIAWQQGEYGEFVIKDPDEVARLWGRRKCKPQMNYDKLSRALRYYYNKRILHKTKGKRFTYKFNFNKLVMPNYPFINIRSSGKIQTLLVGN
Summed up: as §1

SPIB, sequence (Q01892 whole entry): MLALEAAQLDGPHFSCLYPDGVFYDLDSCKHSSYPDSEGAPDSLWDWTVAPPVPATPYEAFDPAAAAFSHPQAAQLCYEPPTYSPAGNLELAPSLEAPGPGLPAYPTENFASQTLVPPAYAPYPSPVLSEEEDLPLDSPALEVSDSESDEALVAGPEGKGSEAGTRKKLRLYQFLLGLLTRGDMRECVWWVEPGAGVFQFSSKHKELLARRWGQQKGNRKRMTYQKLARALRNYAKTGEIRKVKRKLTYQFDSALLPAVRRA
ETV1, sequence (P50549 whole entry): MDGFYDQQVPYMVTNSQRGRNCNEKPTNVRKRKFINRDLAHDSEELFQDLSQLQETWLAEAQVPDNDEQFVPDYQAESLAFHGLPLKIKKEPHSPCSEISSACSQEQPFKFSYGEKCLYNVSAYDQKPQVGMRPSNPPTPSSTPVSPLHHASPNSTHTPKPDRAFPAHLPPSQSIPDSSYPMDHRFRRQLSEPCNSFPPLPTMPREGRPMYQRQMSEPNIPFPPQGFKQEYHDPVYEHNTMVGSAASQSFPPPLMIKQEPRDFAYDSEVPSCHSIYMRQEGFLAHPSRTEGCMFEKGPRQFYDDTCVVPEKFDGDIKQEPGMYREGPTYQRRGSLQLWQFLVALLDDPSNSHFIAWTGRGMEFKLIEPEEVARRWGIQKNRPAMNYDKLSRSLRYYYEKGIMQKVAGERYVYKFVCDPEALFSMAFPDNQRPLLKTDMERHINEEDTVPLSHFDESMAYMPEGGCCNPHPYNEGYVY
ETV5, sequence (P41161 whole entry): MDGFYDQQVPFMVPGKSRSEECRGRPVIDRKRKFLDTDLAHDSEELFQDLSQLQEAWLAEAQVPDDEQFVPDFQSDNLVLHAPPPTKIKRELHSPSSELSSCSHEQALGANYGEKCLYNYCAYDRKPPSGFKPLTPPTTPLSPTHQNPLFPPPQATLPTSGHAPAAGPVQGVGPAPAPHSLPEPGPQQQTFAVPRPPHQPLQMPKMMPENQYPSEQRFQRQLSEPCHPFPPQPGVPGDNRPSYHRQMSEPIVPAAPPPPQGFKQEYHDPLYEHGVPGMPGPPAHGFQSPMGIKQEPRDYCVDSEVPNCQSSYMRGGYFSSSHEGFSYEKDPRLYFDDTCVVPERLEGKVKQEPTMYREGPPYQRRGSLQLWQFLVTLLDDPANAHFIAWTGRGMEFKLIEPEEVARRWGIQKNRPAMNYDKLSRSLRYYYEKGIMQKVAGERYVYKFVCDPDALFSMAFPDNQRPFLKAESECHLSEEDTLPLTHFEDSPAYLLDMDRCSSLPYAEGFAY
ELF4, sequence (Q99607 whole entry): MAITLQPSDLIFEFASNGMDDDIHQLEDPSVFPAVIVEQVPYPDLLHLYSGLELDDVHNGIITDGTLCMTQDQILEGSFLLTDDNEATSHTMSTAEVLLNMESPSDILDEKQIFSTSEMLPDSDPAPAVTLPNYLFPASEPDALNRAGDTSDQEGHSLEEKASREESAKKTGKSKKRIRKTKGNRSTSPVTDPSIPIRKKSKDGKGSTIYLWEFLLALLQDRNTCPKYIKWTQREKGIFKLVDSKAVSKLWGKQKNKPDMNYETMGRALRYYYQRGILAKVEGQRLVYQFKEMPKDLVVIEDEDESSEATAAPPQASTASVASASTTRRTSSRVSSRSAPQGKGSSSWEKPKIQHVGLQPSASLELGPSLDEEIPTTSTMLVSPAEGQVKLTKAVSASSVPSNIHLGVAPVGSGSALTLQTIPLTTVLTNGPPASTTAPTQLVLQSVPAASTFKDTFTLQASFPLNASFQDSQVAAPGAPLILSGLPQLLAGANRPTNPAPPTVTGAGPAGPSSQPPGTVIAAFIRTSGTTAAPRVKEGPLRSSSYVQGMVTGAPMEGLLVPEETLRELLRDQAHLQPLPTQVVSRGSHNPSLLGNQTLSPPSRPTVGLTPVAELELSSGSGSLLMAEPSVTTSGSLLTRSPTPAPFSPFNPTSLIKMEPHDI
ELF1, sequence (P32519 whole entry): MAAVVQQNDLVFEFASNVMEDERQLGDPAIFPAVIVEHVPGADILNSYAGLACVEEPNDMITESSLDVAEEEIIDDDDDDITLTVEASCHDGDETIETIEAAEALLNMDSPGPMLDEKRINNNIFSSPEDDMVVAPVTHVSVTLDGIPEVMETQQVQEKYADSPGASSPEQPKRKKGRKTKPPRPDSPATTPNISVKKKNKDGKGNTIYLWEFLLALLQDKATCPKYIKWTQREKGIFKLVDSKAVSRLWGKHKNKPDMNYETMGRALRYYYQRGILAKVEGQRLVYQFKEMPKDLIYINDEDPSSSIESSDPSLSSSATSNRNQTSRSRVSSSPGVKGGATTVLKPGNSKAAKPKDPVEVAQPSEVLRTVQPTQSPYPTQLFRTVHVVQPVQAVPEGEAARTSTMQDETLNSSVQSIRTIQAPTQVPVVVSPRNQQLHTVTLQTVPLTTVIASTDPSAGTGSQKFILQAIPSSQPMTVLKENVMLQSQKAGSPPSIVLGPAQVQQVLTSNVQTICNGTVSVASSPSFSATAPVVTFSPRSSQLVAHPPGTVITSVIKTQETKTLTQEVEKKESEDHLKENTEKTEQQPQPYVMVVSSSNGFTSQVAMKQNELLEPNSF

For the sequence GCAATT, the binding signal is 1.17 fold enrichment (6-mer frequency, TF over GST control) in the assay with FLI1; 1.15 fold enrichment (6-mer frequency, TF over GST control) with ELK1; 1.14 fold enrichment (6-mer frequency, TF over GST control) with GABPA; 1.02 fold enrichment (6-mer frequency, TF over GST control) with ERG; 1.06 fold enrichment (6-mer frequency, TF over GST control) with ELF1; 1.09 fold enrichment (6-mer frequency, TF over GST control) with EHF. For the same sequence, the binding signal is 1.23 fold enrichment (6-mer frequency, TF over GST control) with SPI1; 1.21 fold enrichment (6-mer frequency, TF over GST control) in the assay with SPIB; 1.14 fold enrichment (6-mer frequency, TF over GST control) with FEV; 1.12 fold enrichment (6-mer frequency, TF over GST control) with ETV5; 1.12 fold enrichment (6-mer frequency, TF over GST control) with ELF4; 1.06 fold enrichment (6-mer frequency, TF over GST control) in the assay with ETV1. For the same sequence, the binding signal in the assay with ERF was 1.2 fold enrichment (6-mer frequency, TF over GST control); with ETV3L, 1.08 fold enrichment (6-mer frequency, TF over GST control); with ETS2, 1.09 fold enrichment (6-mer frequency, TF over GST control); with SPDEF, 1.06 fold enrichment (6-mer frequency, TF over GST control); in the assay with ELF5, 1.08 fold enrichment (6-mer frequency, TF over GST control); in the assay with ETV3, 1.18 fold enrichment (6-mer frequency, TF over GST control).
